Paper PMC4552634, “A New Set of Chemical Starting Points with Plasmodium falciparum Transmission-Blocking Potential for Antimalarial Drug Discovery” (PLoS ONE, 2015)
The whole screen tested about 13,000 compounds, of which about 3,200 (25%) showed an effect of 50% or more. The list shows a part of the results.

Tested on: P. falciparum stage V gametocytes
Design: BacTiter-Glo ATP luminescence viability of purified stage V gametocytes in 384-well plates, per cent inhibition versus DMSO
Conditions: 48 h, 5 µM; inhibitor

SMILES | % Inhibition
O=[N+]([O-])c1cccc(CNC2CCN(Cc3ccc(Cl)c(Cl)c3)CC2)c1 [TCMDC-141200] | 48.14%
CC(C)(CNCc1ccc(C(F)(F)F)cc1)c1nc(-c2ccc(Cl)c(O)c2)c(-c2ccncc2)[nH]1 [TCMDC-140689] | 22.22%
COc1ccccc1-c1csc(C(=O)NCC2CCN(Cc3ccc(C(C)C)cc3)C2)c1 (centres unmarked) [TCMDC-134510] | -33.71%
CC[C@H]1CN2CC[C@H]1C[C@H]2[C@H](O)c1cc(-c2ccccc2C(F)(F)F)nc2ccc(OC)cc12 [TCMDC-141198] | -3.019%
O=C(Nc1ccc(-c2ccc(-c3nc4ccccc4[nH]3)s2)cc1)Nc1ccsc1 [TCMDC-133219] | 69.14%
CSc1nc2cc3c(cc2n1C(=O)c1ccc(C)cc1)OCCO3 [TCMDC-125385] | -23.6%
O=C(Nc1ccc(F)cc1)N1CCCN(c2ccnc3cc(Cl)ccc23)CC1 [TCMDC-133584] | -23.79%
CCCN1CCN(CCCCNc2c3ccccc3nc3ccccc23)CC1 [TCMDC-137576] | 93%
CCCc1ccc(-c2csc(NC(=O)c3ccc([N+](=O)[O-])o3)n2)cc1 [TCMDC-125314] | 1.071%
COc1ccc(-c2cc3ncn(CC(=O)N4CCN(c5cccc(OC)c5)CC4)c(=O)c3s2)cc1 [TCMDC-125255] | 66.27%
CCCCOC(=O)C1=C(C)NC2=C(C(=O)CCC2)C1c1ccc(OC)c(Br)c1 (centres unmarked) [TCMDC-124210] | -70.69%
Cn1c(N)c(N=O)c(=O)[nH]c1=O [TCMDC-123469] | -4.943%
COc1ccc(NC(=O)c2c(NC(=O)c3cccs3)sc3c2CCCC3)cc1 [TCMDC-125745] | -21.48%
COc1cc2c(cc1C(F)(F)F)N(C(=O)Nc1ccc(Br)cn1)CC2 [TCMDC-139015] | -19.75%
COc1ccc(N2CCN(CCCC/C=C/c3ccc(NC(=O)c4cc(Cl)cc(Cl)c4)cc3)CC2)c(OC)c1 [TCMDC-138219] | 10.07%
Cc1nnc2c(NC(=O)NC3CCCC3)cc3ccc(-c4cccc(CN5CCN(C)CC5)c4)cc3n12 [TCMDC-136730] | 98.59%
CC(C)C[C@H](Nc1ccnc(NCC2CCCCC2)n1)C(=O)NCCOc1ccccc1 [TCMDC-134712] | 15.38%
CC(C)OC(=O)c1cccnc1SCC(=O)Nc1ccc(C(F)(F)F)cc1Cl [TCMDC-123575] | -93.91%
CCCCn1c(Sc2ccc(C#N)c([N+](=O)[O-])c2)nnc1-c1ccc(OC)cc1 [TCMDC-135583] | 19.44%
Cc1[nH]c2ccc([N+](=O)[O-])cc2c1C1=CCN(C)CC1 [TCMDC-139186] | -16.2%
